The panel holds about 83,000 compounds, 20% with a hit somewhere; the sample as a whole holds those more often.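 A percent growth of 40 corresponds to 60% growth inhibition; 0 means no net growth; -100 means all cells died. Active threshold: below 10.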 Values without a mark were called inactive. Active and inactive are the calls of the source.

The text below walks through data of PubChem BioAssay (NCI).

Assay in all cases: NCI-60 one-dose screen, 48 h (100 = growth as untreated, 0 = no growth, -100 = all killed)
Assay [1] concerns HT29 colon. The following applies: 10 µM unless noted.
Assay [2] concerns SNB-75 CNS. The following applies: 10 µM unless noted.
Assay [3] deals with SNB-19 CNS. The following applies: 10 µM unless noted.
Assay [4] deals with U251 CNS. The following applies: 10 µM unless noted.
The test system of assay [5] is PC-3 prostate. The following applies: 10 µM unless noted.
Assay [6] relates to SK-MEL-5 melanoma. The following applies: 10 µM unless noted.
The test system of assay [7] is UACC-62 melanoma. As to conditions: 10 µM unless noted.
The subject of assay [8] is LOX IMVI melanoma. As to conditions: 10 µM unless noted.
The test system of assay [9] is SK-MEL-28 melanoma. The following applies: 10 µM unless noted.
Assay [10] has as its system SK-MEL-2 melanoma. The following applies: 10 µM unless noted.
Assay [11] relates to EKVX NSCLC. As to conditions: 10 µM unless noted.
The test system of assay [12] is SN12C renal. As to conditions: 10 µM unless noted.
The test system of assay [13] is UO-31 renal. The following applies: 10 µM unless noted.
Assay [14] has as its system TK-10 renal. As to conditions: 10 µM unless noted.
The subject of assay [15] is ACHN renal. As to conditions: 10 µM unless noted.
Assay [16] deals with CAKI-1 renal. As to conditions: 10 µM.
Assay [17] concerns CCRF-CEM leukemia. The following applies: 10 µM unless noted.
The subject of assay [18] is MOLT-4 leukemia. As to conditions: 10 µM unless noted.
In assay [19] the test system is A498 renal. As to conditions: 10 µM unless noted.

On to `COC[C@@]1(C)CC[C@]2(C)CC[C@]3(C)C(=CC[C@@H]4[C@@]5(C)CCCNC(C)(C)[C@@H]5CC[C@]43C)C2C1` (stereo not given in full), for which the growth is 23.3% in assay [1]; 104% in assay [2]; 67.5% in assay [3]; 35.3% in [4]; 46.4% in assay [5]; 87.7% in assay [6]. The growth in assay [7] is 64.5%; in assay [8], 12.6%; in assay [9], 66.6%; in [10], 78.1%; in assay [11], 76.9%; in assay [12] it was 51.6%. In addition, the growth is 90.4% in assay [13]; 110% in assay [14]; 87.1% in [15]; 71.7% in assay [16]; 47.7% in [17]; 34.1% in assay [18].
Consider `Nc1n[nH]c2cccc(C#Cc3cccc(NC(=O)c4cccc(OC(F)(F)F)c4)c3)c12`, for which the growth is 36.1% in assay [1]; 47.7% in assay [2]; 81.3% in assay [3]; 59.3% in assay [4]; 68.3% in [5]; 80.9% in assay [6]. Moreover, the growth in assay [7] was 30.1%; in [8], 16.9%; in assay [9], 30.3%; in assay [11], 91%; in assay [12], 39.7%; in assay [13] it was 26.9%. Moreover, the growth in [15] was 31.7%; in [16] it was 48.3%; in assay [19], 56.4%; in assay [17] it was 76.2%; in assay [18] it was 35.4%.
`CNC(=O)c1cc(Oc2ccc3nc(NC(=O)c4ccc(CN5CCCN(C)CC5)c(C(F)(F)F)c4)sc3c2)ccn1`: the growth was -75.5% (active) in [1]; 7.5% (active) in [3]; 1.82% (active) in [4]; 22.2% in assay [5]; -59.9% (active) in assay [6]; -7.16% (active) in assay [7]. In addition, the growth in assay [8] is -81.9% (active); in [9], -74% (active); in [11], 40.1%; in assay [12] it was 54.9%; in assay [13] it was 4.18% (active); in assay [14] it was 47.9%. Besides, the growth was 4.16% (active) in [15]; 14.6% in [16]; 66.2% in [19]; 8.38% (active) in assay [17]; -35.2% (active) in [18].
On to `COc1cc(C2=NN(C(C)=O)C(c3ccc(N4CCOCC4)cc3)C2)cc(OC)c1OC` (stereo not given), for which the growth in assay [1] was 109%; in assay [2] it was 96%; in [3], 98.6%; in [4] it was 104%; in assay [5] it was 106%; in [6], 97.7%. Besides, the growth in [7] is 87.8%; in [8], 98.1%; in assay [9], 104%; in [10] it was 97%; in assay [11] it was 101%; in assay [12] it was 98.3%. In addition, the growth in [13] is 84%; in [14], 108%; in assay [15], 99.6%; in [16] it was 94.7%; in assay [19] it was 78.7%; in assay [17] it was 97.3%. Besides, the growth in assay [18] is 106%.
Take `CC1OC(O[C@@H]2[C@H](O)C(CO)OC(O[C@H]3COC(O[C@H]4CC[C@]5(C)[C@H]6CC[C@]78OC[C@@]9(CCC(C)(C)C[C@H]97)[C@H](O)C[C@@]8(C)[C@]6(C)CC[C@H]5C4(C)C)[C@@H](OC4OC(CO)[C@@H](O)[C@@H](O)[C@@H]4O)[C@@H]3O)[C@H]2OC2OC[C@@H](O)[C@@H](O)[C@@H]2O)[C@@H](O)[C@@H](O)[C@H]1O` (stereo not given in full): the growth is -79% (active) in assay [1]; -87.1% (active) in [2]; -69.2% (active) in assay [3]; -86.8% (active) in [4]; -85.4% (active) in assay [5]; -82.7% (active) in [8]. For the same compound, the growth in assay [10] was -81.4% (active); in [11], -64% (active); in assay [13], -90.8% (active); in [14], -93.8% (active); in [15], -92.5% (active); in assay [16], -95.9% (active). The growth in [19] was -86.5% (active); in assay [17], -60% (active); in assay [18], -61.1% (active).
Turning to `O=C(Nc1ccc(-c2nc(-c3cccc(O)c3)c(-c3ccnc(Br)c3)[nH]2)cc1)c1ccccc1`, the growth in [1] was 12.2%; in assay [2] it was -2.13% (active); in assay [3], 23.3%; in [4] it was 20.8%; in assay [5], 6.14% (active); in assay [6] it was -67% (active). The growth in assay [7] is 22.1%; in assay [8] it was 3.27% (active); in assay [10] it was 10.3%; in assay [11], 26.7%; in [12], 35%; in [13], 1.13% (active). Moreover, the growth in [14] was 49%; in [15], 16.5%; in assay [16], 11.3%; in assay [19], -11.4% (active); in assay [17], 3.66% (active); in assay [18] it was -15.8% (active).
With `CCOC(=O)Nc1cccc(-n2cnc3cc(-c4ccc(O)cc4)ccc32)c1`, the growth was 5.49% (active) in [1]; 3.54% (active) in assay [2]; 27.1% in assay [3]; 19.1% in assay [4]; 29.9% in assay [5]; 9.15% (active) in assay [6]. Also, the growth was 35.8% in assay [7]; 41.2% in assay [8]; 63.8% in assay [9]; 15.8% in [10]; 42.7% in assay [11]; 31.2% in assay [12]. Further, the growth was 26.4% in [13]; 57.1% in assay [14]; 19.9% in assay [15]; 33% in [16]; -25.1% (active) in assay [19]; 24.5% in assay [17]. The growth in [18] was 10.6%.
On to `Cc1ccc(/C=C/c2nn3c(-c4ccco4)nnc3s2)cc1`, for which the growth in assay [1] was 103%; in assay [2], 108%; in [3], 92.6%; in assay [4] it was 101%; in assay [5] it was 98.4%; in assay [6], 98.4%. For the same compound, the growth is 90.7% in assay [7]; 105% in assay [8]; 94.1% in [9]; 108% in assay [11]; 107% in [12]; 85.6% in assay [13]. Also, the growth in [14] is 87.9%; in [15], 99.9%; in assay [16] it was 86.8%; in assay [19], 89%; in assay [17] it was 98.9%.
Turning to `O=C(Nc1ccc(Cl)cc1)Nc1nc2ccc([N+](=O)[O-])cc2s1`, the growth in [1] was 1.88% (active); in [3], 11.5%; in assay [4] it was -11% (active); in [5] it was -7.8% (active); in [6], -83.7% (active); in assay [9], -12.3% (active). The growth was -40.8% (active) in [10]; 4.04% (active) in assay [11]; -0.314% (active) in [12]; 3.55% (active) in [13]; -20.5% (active) in assay [14]; 0.28% (active) in [15]. Moreover, the growth in assay [16] was -16.5% (active); in assay [17], 4.8% (active); in [18], -7.74% (active).
